Assay outcomes: PubChem BioAssay, Center for Chemical Genomics, University of Michigan
Dicer processing – inhibitors of human Dicer processing of pre-microRNA. cat-ELCCA pre-miR-21 Dicer processing, chemiluminescence; hits give high values. z-score at 25 µM. actives 6% (n = 47,000). AID 1347074; in the data active = z-score above about 3, passing the limit was not always enough;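 note: plate controls were vehicle for no effect and no enzyme for full effect; higher signal means more uncleaved substrate so more Dicer inhibition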
* hit, by the source's call. The sample as a whole holds a higher share of hits than the screen did.

SMILES	Dicer processing
O=C1C2C(c3ccc(F)cc3)OC3(C(=O)c4ccccc4C3=O)C2C(=O)N1C1CCCCC1 (centres undefined)	-0.55
C=CCOC(=O)c1sc(N2C(=O)c3oc4ccc(C)cc4c(=O)c3C2c2ccc(O)cc2)nc1C (centres undefined)	3.3*
O=C(CSc1nncn1-c1ccc(C(F)(F)F)cc1)c1ccc(F)cc1	-0.69
CC1=N/C(=C/c2ccc(Cl)c(Cl)c2)C(=O)O1	3.2*
CCOC(=O)C1=C(O)CCN(C)C1	14*
C/C(=N\NS(=O)(=O)c1ccccc1)c1cc(-c2ccccc2)no1	-0.73
CCN1C(=O)C2(/C(=C(/O)c3ccc(OC)c(C)c3)C(=O)C(=O)N2CCN(C)C)c2ccccc21 (centres undefined)	-4
CCOc1ccc(S(=O)(=O)n2cnc3cc(C)c(C)cc32)cc1C	-1.4
O=C1CN(C(=O)OCc2ccccc2)CCN1	0.57
CC1(C)CC(=O)C=C(SCc2c(Cl)cccc2Cl)S1	0.78
Cc1ccc(-c2nnc3c4ccccc4c(C)nn23)cc1S(=O)(=O)N1CCC(C)CC1	5.5*
O=C(Nc1ccc(-c2ccccn2)s1)N1CCOCC1	-0.4
Cc1c(C#N)c(-n2cccc2)n(Cc2cccs2)c1C	0.88
C(/C=C/C=C/Nc1ccccc1)=Nc1ccccc1	0.52
Cc1nc2ccc([N+](=O)[O-])cc2nc1C	-0.66
Cc1ccc(/C(O)=C2/C(=O)C(=O)N(CCN(C)C)C23C(=O)N(C)c2ccccc23)cc1 (centres undefined)	1.6
CC(C)(C)c1ccc2c(c1)CN(Cc1ccccc1)CO2	2.6
CNC(=O)Sc1c(-c2ccc(Cl)cc2)nn(C(=O)NC)c1SC	-7.7
Nc1ccc2nc(/C=C/c3ccccc3)[nH]c2c1	3.2*
CCCCOc1cccc(C2c3c(oc4ccccc4c3=O)C(=O)N2c2nnc(C)s2)c1 (centres undefined)	-1.2
CCc1ccnc(NS(=O)(=O)c2ccccc2)c1	3.8*
CCN1CCCn2c1nc1c2c(=O)[nH]c(=O)n1C	0.49
Cc1c(N=Cc2ccc(-c3ccccc3[N+](=O)[O-])o2)c(=O)n(-c2ccccc2)n1C	-1.6
CCOC(=O)c1c[nH]c2c(Cl)cc(Br)cc2c1=O	-0.56
COc1ccc(-c2nnc3c4ccccc4c(C)nn23)cc1S(=O)(=O)NC(C)C	5*
SMILES	Dicer processing
COc1ccc(C2CC(=O)C3=C(C2)Nc2ccccc2NC3c2ccccc2Cl)cc1OC (centres undefined)	0.78
CC1(C)Cc2cccc(C(=O)Nc3cccc4c3CCCC4)c2O1	-0.61
CC1Cc2cc(/C(O)=C3/C(=O)C(=O)N(CCN(C)C)C34C(=O)N(C)c3ccccc34)ccc2O1 (centres undefined)	4.4*
Cn1c(-c2ccccc2)[n+](C)c2ccccc21	-1.6
CC1=CC(C)(C)N(C(=O)c2ccc(F)cc2)c2cc3c(cc21)OCO3	4.6*
COc1ccc(/C=C2\C(=O)Nc3ccccc32)cc1OC1CCCC1	-3
O=C(Cn1nc(C(F)F)cc1C1CC1)N1CCCC1	3.1*
COc1ccc(-c2csc(-c3c(C)noc3N)n2)cc1	3.6
COc1ccc(N2COC(C)c3nc4ccccc4n3C2)cc1 (centres undefined)	1.6
O=C(/C=C/Sc1nc2ccccc2s1)c1ccccc1	-0.51
O=C(NCC1CCCO1)C1Sc2nnc(-c3ccccc3)n2NC1c1ccc(F)cc1 (centres undefined)	-0.07
CCc1sc(-c2c(C#N)c(N)nc3c2CCCC3)cc1[N+](=O)[O-]	-0.69
Cc1c(Cl)cccc1NC(=S)NNC(=O)CC#N	0.63
Cc1cc(=O)[nH]c(SCc2ccccc2Cl)n1	2.5
O=C(CSc1nnc2sc3ccccc3n12)Nc1nc2c(s1)CCCC2	2.8
O=C(Nc1ccc([N+](=O)[O-])cc1)c1nnn(-c2ccc([N+](=O)[O-])cc2)c1-c1ccccc1	-0.11
N/C(=N\O)c1cnccc1C(F)(F)F	1
O=C(NC1CCSC1=O)c1cccc(C(=O)NC2CCSC2=O)c1 (centres undefined)	3*
COc1ccc(-c2cc(-c3cccs3)[nH]c(=S)c2C#N)cc1	1.1
O=S(=O)(c1ccccc1)n1nc(-c2ccccc2)nc1NCc1ccc(Cl)cc1	-1.7
Cc1c(/C=N/NC(=O)NCc2ccccc2)sc2ccccc12	5.4*
Cn1c2c(c3ccccc31)/C(=N/OC(=O)c1ccc(C(C)(C)C)cc1)CCC2	-1.2
CC(C)n1cc(-c2noc(-c3cccs3)n2)c(=O)n(Cc2ccccc2)c1=O	3.1*
COc1ccc(C2C(C(=O)OC3CCCC3)=C(C)NC3=C2C(=O)CC(C)(C)C3)cc1O (centres undefined)	0.71
COc1ccc(Oc2sccc2[N+](=O)[O-])cc1	0.72
SMILES	Dicer processing
c1ccc(CN2CCN(Cc3ccccc3)C2c2cccnc2)cc1	1.9
Cn1cc2c(n1)-c1cc(Cl)ccc1SC2	-0.9
O=C(Oc1ccc(-c2cnc3ccccc3n2)cc1)c1ccccc1	-0.12
Cc1ccc(CSc2nnc3c(n2)OC=Nc2ccccc2-3)cc1	2.5
O=c1[nH]c2ccccc2c(=O)n1CCNc1cccc(Cl)c1	8.6
C=CCn1c(SCC(=O)Nc2c(C#N)cnn2-c2ccccc2)nnc1-c1ccncc1	0.2
CC(C)NC(=O)Nc1n[nH]c(Nc2ccc(Cl)cc2)n1	12*
O=C(Oc1cccc2cccnc12)c1cccs1	2.2
CC(C)(C)c1ccc(C(=O)Oc2c(Cl)cncc2Cl)cc1	0.22
O=C(ON/C=N/c1ncc(-c2ccc(Br)s2)s1)c1ccc([N+](=O)[O-])cc1	0.29
Nc1cc(=O)[nH]c(=O)n1-c1ccc(F)cc1F	0.39
COc1cccc2ccc(=O)n(C)c12	2.1
COc1ccc(CNCc2cc(Br)ccc2OC)cc1	2.2
O=C(NCc1ccco1)c1cnn2c1NC(c1ccc(Br)cc1)CC2C(F)(F)F (centres undefined)	5*
O=C1Sc2ccc(S(=O)(=O)Nc3ccc(F)cc3)c3cccc1c23	3.5*
COC(=O)c1ccc(N2C(=O)CC(N3CCN(C)CC3)C2=O)cc1 (centres undefined)	0.87
O=C1NC(=S)NC(=O)C1=Cc1c(O)[nH]c(=S)[nH]c1=O	-3.2
CCOC(=O)n1c(=O)oc2cc(S(=O)(=O)Nc3ccc(C)cc3)ccc21	1.1
COC(=O)C1=C(O)CSC1=Nc1ccc(F)cc1	5.1*
CCOc1ccc(N2C(=O)CC(NCc3ccco3)C2=O)cc1 (centres undefined)	-0.16
COC(=O)c1sccc1Oc1ccc(C(F)(F)F)cc1NC(=O)c1cnn(-c2ccccc2)c1C(F)(F)F	-1.1
COc1ccc(OCCn2cc(C(=O)c3cccs3)c3ccccc32)cc1	2.5
